High-throughput results (PubChem BioAssay)
GBA activity: alters purified human glucocerebrosidase activity | P04062 | purified enzyme, resorufin glucoside fluorescence (screen aimed at inhibitors), 20 min | Potency, µM | 48,000 compounds, 1.1% hits | AID 360; in the data active means potency below about 15 µM; inconclusive means mostly about 16 µM to 33 µM;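 further: the screen sought inhibitors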
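Normal human glucocerebrosidase (0.2 nM final) was assayed with resorufin β-D-glucopyranoside (30 uM final) in 50mM citric acid/KH2PO4, 10mM sodium taurocholate, 0.01% tween-20, pH 5.9. Compounds were titrated; fluorescence (Ex 548, Em 600) read after 20 min at RT.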
Bst PK mod: pyruvate kinase (B. stearothermophilus) modulation; 51,000 compounds, 1.2% hits; AID 361; purified pyruvate kinase, luminescence ATP production; ribose 5-phosphate activator present at AC10; Potency, µM; in the data active means potency below about 11 µM; inconclusive means mostly about 12 µM to 25 µM;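 the screen sought inhibitors and activators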;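 further: scaled between full activation by ribose 5 phosphate and full inhibition by luteolin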
Caspase-7 inhib: caspase-7 (human) inhibition, allosteric or competitive | 75,000 compounds, 0.02% hits | P55210 | Potency, µM (top dose mostly 57.5 µM), for the others: at the highest dose activity change, negative = inhibition, actives largely listed as inhibitors | recombinant caspase-7, Ac-DEVD-AFC fluorescence rate; active means well fitted inhibition curve with a large enough effect in the main read-out, with a control signal flat, not every such curve was filed as active; inconclusive means small, poorly fitted or top-dose-only effect, or a change in a side signal; further: % of control where 0% means no effect
Caspase-1 inhib: allosteric or competitive inhibitors of human caspase-1 | AID 900 | Potency, µM (titrated, usually from 57.5 µM), without a hit: top-dose activity change, negative = inhibition, usual class: inhibitors | Caspase-1 enzyme, Ac-WEHD-AFC fluorogenic rate | P29466 | 75,000 compounds, 0.03% hits;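 further: plate controls were vehicle for no effect and no substrate for full effect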
Target sequence (P29466 120-297 limits assumed): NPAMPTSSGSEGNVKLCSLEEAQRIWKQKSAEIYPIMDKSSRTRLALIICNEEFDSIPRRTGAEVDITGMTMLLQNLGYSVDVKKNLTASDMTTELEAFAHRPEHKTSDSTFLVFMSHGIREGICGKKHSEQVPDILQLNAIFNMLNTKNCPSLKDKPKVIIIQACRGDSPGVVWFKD
Target sequence (P29466 317-404 limits assumed): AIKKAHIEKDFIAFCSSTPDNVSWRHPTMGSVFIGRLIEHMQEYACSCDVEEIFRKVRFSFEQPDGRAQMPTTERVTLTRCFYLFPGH
FLuc inh: firefly luciferase inhibition; purified firefly luciferase, luminescence, 8 min; Potency, µM (doses to about 57.1 µM), for inactives: at the top dose activity change, negative = inhibition, actives largely listed as inhibitors; 72,000 compounds, 2.2% hits; further: on the % scale 0 is the no-effect control and ±100 the full control effect; nearly all actives have a fitted effect of over 40% in size
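Here, luciferase activity is measured as luminescence following an 8 min room-temperature reaction at 10 uM ATP, pH 7.2. Every library sample is titrated.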
Starred values were filed as active, the others as inactive; [ ] = another dose, or the depositor's remark. This is a sample that favours compounds with a hit; in the whole collection about 3.1% have one here. Unless noted, the call rests on the fitted dose curve; in most records, active means well fitted inhibition curve with a large enough effect; inconclusive means small, poorly fitted or top-dose-only effect; inactive means flat fitted curve, though single readings scatter. Potency means the concentration at half of the fitted maximal effect.

How did O=C(O)CSCCc1ccccc1 do in these assays?
Caspase-7 inhib: 1%[11.5 µM]; Caspase-1 inhib: -1%[11.5 µM]; FLuc inh: 2%[11.4 µM]

How did CCOc1ccc(-c2cc(CCCC(=O)NCc3cccnc3)no2)cc1 do in these assays?
Caspase-7 inhib: 0%; Caspase-1 inhib: -5%; FLuc inh: 13µM*

How did NC(=S)NCCC[C@@H](N)C(=O)O do in these assays?
Caspase-7 inhib: -3%; Caspase-1 inhib: 3%; FLuc inh: -5%

Results for c1ccc2c(c1)oc1c(Nc3ccc(CN4CCOCC4)cc3)ncnc12 ?
GBA activity: inconclusive; Bst PK mod: inactive; Caspase-7 inhib: -1%; Caspase-1 inhib: -3%; FLuc inh: 16µM*

Results for COc1ccc(Br)cc1CNC(=O)C1CCCN(S(C)(=O)=O)C1 (centres undefined) ?
GBA activity: >77; Bst PK mod: 5.4*; Caspase-7 inhib: -3%; Caspase-1 inhib: -3%; FLuc inh: 10µM*

Results for CCCC(=O)N(C)c1nnc(-c2ccc(OC)cc2)s1 ?
GBA activity: >77; Bst PK mod: inactive; Caspase-7 inhib: 2%; Caspase-1 inhib: 0%; FLuc inh: 16µM*

What do the screens show for `CCOc1ccc2nc(NC(=O)Nc3cccs3)sc2c1`?
Caspase-7 inhib: -7%; Caspase-1 inhib: -6%; FLuc inh: 0.63µM*

How did Nc1c(Cl)cc(Cl)cc1Cl do in these assays?
Caspase-7 inhib: -1%; Caspase-1 inhib: -6%

What do the screens show for `Cc1ccc(S(=O)(=O)N2CCC(C(=O)NCCCN3CCCCCC3)CC2)cc1`?
GBA activity: >77; Bst PK mod: 10*; Caspase-7 inhib: -1%; Caspase-1 inhib: -3%; FLuc inh: -1%

How did Cc1ccc(/C=N/c2sc3c(c2C#N)CCC3)s1 do in these assays?
GBA activity: 11*; Bst PK mod: 4.3*; Caspase-7 inhib: 0%; Caspase-1 inhib: -4%; FLuc inh: 1.6µM*

How did CN1CCC(CNC(=O)c2ccc(Cc3nc4ccccc4[nH]3)cc2)CC1 do in these assays?
Caspase-7 inhib: -2%; Caspase-1 inhib: -1%

How did COc1ccc(N(CC(=O)Nc2cccc(C)c2)S(=O)(=O)c2c(C)n[nH]c2C)cc1 do in these assays?
GBA activity: >77; Bst PK mod: >57; Caspase-7 inhib: -2%; Caspase-1 inhib: 0%; FLuc inh: 1%

What do the screens show for `COc1cc(OC)c(OC)cc1CN(C)CCc1ccccn1`?
GBA activity: 15*; Bst PK mod: >57; Caspase-7 inhib: 0%; Caspase-1 inhib: -1%; FLuc inh: 3%

What do the screens show for `Oc1ccc2ccccc2c1/C=C\c1ccc2c(Br)cc(Br)c(O)c2n1`?
Caspase-7 inhib: -4%[11.5 µM]; Caspase-1 inhib: -2%[11.5 µM]; FLuc inh: 1%[11.4 µM]

Results for COc1ccc(C)c2sc(N3CCCC3)nc12 ?
GBA activity: >77; Caspase-7 inhib: -2%; Caspase-1 inhib: 0%; FLuc inh: -2%

How did c1ccc2c(c1)CCN(c1nc3ccccc3n3cnnc13)C2 do in these assays?
Caspase-7 inhib: 20µM*; Caspase-1 inhib: -23%; FLuc inh: -4%

How did O=C(Nc1cccc(-c2cn3ccsc3n2)c1)c1ccccc1 do in these assays?
GBA activity: >77; Bst PK mod: inactive; Caspase-7 inhib: -2%; Caspase-1 inhib: 1%; FLuc inh: 25µM*
